Test [1] is described as follows: Quantitative High-Throughput drug screen in 47 multiple myeloma cell lines against the NCATS MIPE library collection: PE2_PLB cell viability assay (AID 1919869). Note: nearly all actives have a fitted effect of over 35% in size. Note: potency is the fitted concentration of half-maximal effect. A digest of the protocol: (§1)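 ATP-based luminescence (CellTiter-Glo, 5 min RT incubation) quantified surviving cells following two days' treatment with MIPE 4.0 agents at 37 °C, 5% CO2.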
Test [2] can be described thus: Quantitative High-Throughput drug screen in 47 multiple myeloma cell lines against the NCATS MIPE library collection: KMS28BM_JCRB cell viability assay (AID 1919874). Note: nearly all actives have a fitted effect of over 35% in size. Note: potency is the fitted concentration of half-maximal effect. The method in brief: as §1
Test [3] in a line: qHTS drug screen for cell cycle checkpoint inhibitors in PARPi-resistant BRCA-mutant ovarian cancer cell lines. (AID 1963452; calls by dose curve). The note with it: PEO1/OlaR viability, CellTiter-Glo luminescence, 96 h, stronger effect = lower value. The method in brief: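 PEO1, PEO4 and PEO1/OlaR ovarian cancer cells, 600 per well, exposed 96 h at 37C to a dilution series. Viability read by CellTiter-Glo luminescence, normalized to DMSO and empty wells; activity summarized as Z-AUC.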
(In general: Quantitative high-throughput screening tests each substance at several concentrations.)

Test [4] is described as follows: qHTS for identification of novel therapeutic agents for treatment of microphthalmiaassociated transcription factor (MiT) renal cell carcinoma (RCC) (AID 1963991). The note with it: CellTiter-Glo, 48 h, stronger effect = lower value. A digest of the protocol: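 Viability of three TFE3-fusion renal carcinoma lines measured by CellTiter-Glo after 48 h treatment with each of 1912 compounds at 11 concentrations. Responses scaled between DMSO (100%) and empty wells (0%) before curve fitting.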

Test [5] is described as follows: Quantitative High-Throughput drug screen in 47 multiple myeloma cell lines against the NCATS MIPE library collection: PCM6_Riken cell viability assay (AID 1919870). Note: nearly all actives have a fitted effect of over 30% in size. Note: potency is the fitted concentration of half-maximal effect. The method in brief: as §1
Test [6] can be described thus: Quantitative High-Throughput drug screen in 47 multiple myeloma cell lines against the NCATS MIPE library collection: OPM2_DSMZ cell viability assay (AID 1919872). Note: nearly all actives have a fitted effect of over 30% in size. Note: potency is the fitted concentration of half-maximal effect. A digest of the protocol:
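Viability readout: CellTiter-Glo luminescence following 5 min room-temperature incubation with reagent. Prior exposure: 48 h, 37C, humidified 5% CO2, 500 cells per well.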

Test [7] is described as follows: Quantitative High-Throughput drug screen in 47 multiple myeloma cell lines against the NCATS MIPE library collection: RPMI8226_ATCC cell viability assay (AID 1919871). Note: nearly all actives have a fitted effect of over 30% in size. Note: potency is the fitted concentration of half-maximal effect. A digest of the protocol: as §1
Test [8] is described as follows: Quantitative High-Throughput drug screen in 47 multiple myeloma cell lines against the NCATS MIPE library collection: KMS11_JCRBsus cell viability assay (AID 1919873). Note: nearly all actives have a fitted effect of over 50% in size. Note: potency is the fitted concentration of half-maximal effect. The method in brief:
as §1

Setting [9] is: measured here: PEO1 parental Z-AUC.
[10] abbreviates: TFE3-RCC UOK109 viability, measured here: UOK109 Z-AUC.
Where [11] appears, read: TFE3-RCC viability, measured here: UOK124 Z-AUC.
The mark [12] stands for this setting: TFE3-RCC viability, measured here: UOK145 Z-AUC.

“And” between values parts separate entries of the source, which are not always exact repeats. Equal values may be shown once. Records with an inconclusive call do not appear. The source made the active and inactive calls. Unless noted, calls come from the whole dose curve; as a rule, active = well fitted cell-killing curve with a large enough effect; inconclusive = small, poorly fitted or top-dose-only effect, or effect the other way; inactive = no such curve, though single readings can be large or run the other way.

With `Cc1ccc(C(=O)Nc2ccc(S(=O)(=O)O)c3cc(S(=O)(=O)O)cc(S(=O)(=O)O)c23)cc1NC(=O)c1cccc(NC(=O)Nc2cccc(C(=O)Nc3cc(C(=O)Nc4ccc(S(=O)(=O)O)c5cc(S(=O)(=O)O)cc(S(=O)(=O)O)c45)ccc3C)c2)c1`, the Potency in test [1] is 5.9 µM (active). In test [2], the Potency result was “inactive”. The Z-AUC was 0.147 (inactive) in test [3], 0.903 in test [3] (setting [9]) and 0.677 in test [3] (measured here: PEO4 Z-AUC). The z-score in test [4] (setting [10]) is 0.0489; in test [4] (setting [11]), -1.39; in test [4] (setting [12]) it was -0.47.
Turning to `NC(CO)C(=O)NNCc1ccc(O)c(O)c1O` (stereo not drawn), the Potency entry in test [5] is “inactive”. The Potency is 18.7 µM (active) in test [6] and 23.5 µM (active) in test [2]. The Z-AUC was -0.229 (inactive) in test [3], -0.392 in test [3] (setting [9]) and -0.375 in test [3] (measured here: PEO4 Z-AUC). In addition, the figures for the z-score in test [4] (setting [10]), in test [4] (setting [11]) and in test [4] (setting [12]) were 0.539, -0.122 and 0.506, respectively.
With `O=C(c1ccc(OCCN2CCCCC2)cc1)c1c(-c2ccc(O)cc2)sc2cc(O)ccc12`, the Potency in test [5] was 18.7 µM (active); in test [7] it was 14.8 µM (active); in test [8], 16.6 µM (active); in test [2], 23.5 µM (active). Moreover, the Z-AUC was 0.6 (inactive) in test [3], 0.409 in test [3] (setting [9]) and 0.0416 in test [3] (measured here: PEO4 Z-AUC).
As to `NC(=O)OCC(COC(N)=O)c1ccccc1`, the Potency entry in test [1], in test [7] and in test [6] was “inactive” in each case. Also, the Z-AUC in test [3] is 0.532 (inactive); in test [3] (setting [9]) it was 1.02; in test [3] (measured here: PEO4 Z-AUC) it was 1.07. In addition, the z-score in test [4] (setting [10]) was 0.961; in test [4] (setting [11]) it was 0.566; in test [4] (setting [12]) it was -0.0858.
Regarding `CC1(CN2CCC(n3c(=O)[nH]c4ccccc43)CC2)OCc2ccccc2-n2cccc21` (stereo not drawn), the Potency in test [1] is 13.2 µM (active). Further, the Potency result in test [6] was “inactive”. Besides, the Z-AUC was 1.14 (inactive) in test [3], 0.846 in test [3] (setting [9]) and 0.865 in test [3] (measured here: PEO4 Z-AUC).
As for `CC(C)(C)C(=O)Oc1ccc(S(=O)(=O)Nc2ccccc2C(=O)NCC(=O)O)cc1`, the Potency result in test [7], in test [6], in test [8] and in test [2] was “inactive” throughout. Moreover, the results for the Z-AUC in test [3], in test [3] (setting [9]) and in test [3] (measured here: PEO4 Z-AUC) were 1.22 (inactive), 0.948 and 1.16, respectively. For the same compound, the z-score in test [4] (setting [10]) was 0.584; in test [4] (setting [11]), 0.0353; in test [4] (setting [12]), 0.435.
As for `Cn1ccc2cc3c(cc21)CCN3C(=O)Nc1cccnc1`, the Potency in test [5] is 23.5 µM (active). Moreover, the Potency result in test [7] was “inactive”. In addition, the values for the Z-AUC in test [3], in test [3] (setting [9]) and in test [3] (measured here: PEO4 Z-AUC) were 0.66 (inactive), 0.473 and 0.355, respectively.
In the case of `CC12CC3CC(C)(C1)CC(N)(C3)C2`, the Potency in test [5] was 20.9 µM (active); in test [2], 2.64 µM (active). Moreover, the Potency result in test [6] was “inactive”.
Consider `Cc1cn([C@H]2C=C[C@@H](CO)O2)c(=O)[nH]c1=O`, for which the Potency entry in test [7] and in test [6] was “inactive” in each case. For the same compound, the values for the z-score in test [4] (setting [10]), in test [4] (setting [11]) and in test [4] (setting [12]) were 0.266, 0.139 and 0.201, respectively.
Take `CN1CCN(C2=Nc3cc(Cl)ccc3Nc3ccccc32)CC1`: the Potency result in test [1], in test [7], in test [6] and in test [2] was “inactive” each time. In addition, the Z-AUC is 0.802 (inactive) in test [3], 0.75 in test [3] (setting [9]) and 0.32 in test [3] (measured here: PEO4 Z-AUC).
Take `C[C@H]1c2cccc(O)c2C(O)=C2C(=O)[C@]3(O)C(O)=C(C(N)=O)C(=O)[C@@H](N(C)C)[C@@H]3[C@@H](O)[C@@H]21`: the Z-AUC in test [3] was 0.309 (inactive) and -0.104 (inactive); in test [3] (setting [9]), 0.47 and 0.545; in test [3] (measured here: PEO4 Z-AUC), 0.542 and 0.724.
With `COc1ccccc1OCC(O)CN1CCN(CC(=O)Nc2c(C)cccc2C)CC1` (stereo not drawn), the Potency result in test [1], in test [6], in test [8] and in test [2] was “inactive” in each case. For the same compound, the Z-AUC in test [3] is -0.161 (inactive); in test [3] (setting [9]), 0.571; in test [3] (measured here: PEO4 Z-AUC) it was 0.54. Also, the z-score in test [4] (setting [10]) is 0.18; in test [4] (setting [11]) it was 0.373; in test [4] (setting [12]), -0.0249.
In the case of `CC1COc2c(N3CCN(C)CC3)c(F)cc3c(=O)c(C(=O)O)cn1c23` (stereo not drawn), the Potency result in test [7], in test [6] and in test [2] was “inactive” throughout. In addition, the Z-AUC in test [3] was -0.369 (inactive); in test [3] (setting [9]), 0.841; in test [3] (measured here: PEO4 Z-AUC), -0.196.
As to `CC(COc1ccccc1)N(CCCl)Cc1ccccc1` (stereo not drawn), the Potency entry in test [7], in test [6] and in test [8] was “inactive” in each case. In addition, the Potency in test [2] was 18.7 µM (active). The values for the Z-AUC in test [3], in test [3] (setting [9]) and in test [3] (measured here: PEO4 Z-AUC) were 1.41 (inactive), 1.02 and 1.15, respectively.
As to `Nc1ccn([C@H]2CC[C@@H](CO)O2)c(=O)n1`, the Potency result in test [1], in test [6], in test [8] and in test [2] was “inactive” in each case.
In the case of `N[C@@H](Cc1c[nH]c2ccc(O)cc12)C(=O)O`, the Potency in test [7] was 1.05 µM (active). The Potency entry in test [6], in test [8] and in test [2] was “inactive” in each case. Also, the Z-AUC in test [3] was -0.189 (inactive); in test [3] (setting [9]) it was -0.312; in test [3] (measured here: PEO4 Z-AUC), -0.162. The figures for the z-score in test [4] (setting [10]), in test [4] (setting [11]) and in test [4] (setting [12]) were 0.236, 0.415 and 0.556, respectively.
`CS(=O)(=O)Nc1ccc([N+](=O)[O-])cc1Oc1ccccc1`: the Potency result in test [5] and in test [2] was “inactive” each time. For the same compound, in test [7], the Potency was 16.6 µM (active). Further, the z-score worked out at 1.08 in test [4] (setting [10]), 0.234 in test [4] (setting [11]) and 0.487 in test [4] (setting [12]).
As to `Clc1ccc2c(c1)C(N1CCNCC1)=Nc1ccccc1O2`, in test [6], the Potency entry is “inactive”. The values for the z-score in test [4] (setting [10]), in test [4] (setting [11]) and in test [4] (setting [12]) were 0.826, 0.445 and 0.654, respectively.
Consider `O=C(CCCN1CCC(O)(c2ccc(Cl)cc2)CC1)c1ccc(F)cc1`, for which, in test [6], the Potency entry was “inactive”. The Potency in test [8] is 23.5 µM (active).
Take `O=C1N(c2ccccc2)c2ccccc2C1(Cc1ccncc1)Cc1ccncc1`: in test [1], the Potency was 20.9 µM (active). The Potency entry in test [7], in test [6] and in test [8] was “inactive” throughout. In addition, the Z-AUC in test [3] was -0.0273 (inactive); in test [3] (setting [9]), 0.843; in test [3] (measured here: PEO4 Z-AUC), 0.797.
`COc1ccc(CCN(C)CCCC(C#N)(c2ccc(OC)c(OC)c2)C(C)C)cc1OC` (stereo not drawn): the Z-AUC in test [3] was 0.76 (inactive); in test [3] (setting [9]), 0.721; in test [3] (measured here: PEO4 Z-AUC) it was 1.08. In addition, the values for the z-score in test [4] (setting [10]), in test [4] (setting [11]) and in test [4] (setting [12]) were 0.794, 0.393 and 0.327, respectively.

These data come from PubChem BioAssay (NCATS).
